# PubChem BioAssay (NCATS)
# Results filed as inconclusive are left out. Activity calls are given as the source filed them. Unless noted, calls follow the shape of the dose curve; as a rule, active = well fitted curve in the direction sought with a large enough effect; inconclusive = small, poorly fitted or top-dose-only effect, or another doubt; inactive = no such curve, though single readings can be large; an effect the other way counts as inactive or inconclusive. Residues, ends and D or L forms follow the SMILES beside them.
# Tests used:
# [1] = biological target: Lysosomal acid glucosylceramidase (Homo sapiens) (UniProt P04062); test: Glucocerebrosidase-p2 (AID 348; in the data active = potency below about 10 µM; also: potency is read from the fitted curve at half-maximal effect); conditions: purified GBA, blue fluorogenic substrate, 40 min
# Outline: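 Compounds titrated from 0.6 nM upwards against 0.2 nM enzyme in pH 5.9 citric acid/KH2PO4, taurocholate, tween-20; blue fluorogenic substrate 80 uM, 40 min room temperature, stopped and read Ex 365/Em 440 for AC50.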
# [2] = AP1 Signaling Pathway (AID 357; active = well fitted curve in either direction with a large enough effect, not every such curve was filed as active;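 also: ME-180 reporter cells stimulated with EGF at its EC50 level; % is scaled to controls: 0 for no effect and ±100 for the full control effect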); conditions: ME-180 AP-1-bla reporter, EGF-induced, beta-lactamase ratio, 5 h; at 7.69 µM (top of the series) unless noted
# Outline: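 A ratiometric CCF4 readout (405 nm excitation; 460 and 530 nm emission) quantified AP-1-driven beta-lactamase in ME-180 cells after 5 h with compound and EC50 EGF; AC50 values were derived for activators and inhibitors.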
# [3] = biological target: Cytochrome P450 1A2 (Homo sapiens) (UniProt P05177); test: p450-cyp1a2 (AID 410; calls by dose curve; also: potency is read from the fitted curve at half-maximal effect)
# Outline: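 Human CYP1A2 (20nM) demethylated Luciferin-ME at its Km (100uM) in 100mM KPO4. After 10 min compound preincubation, NADPH regeneration ran the reaction 60 min at room temperature. Luciferin was read by luminescence, normalized to 57 uM furafylline.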
# [4] = NFAT Signaling Pathway (AID 444; active = well fitted curve in either direction with a large enough effect, not every such curve was filed as active;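 also: carbachol stimulus at about its EC50 of 1 µM final; % is scaled to controls: 0 for no effect and ±100 for the full control effect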); conditions: Jurkat NFAT-bla M1, carbachol, beta-lactamase ratio, 5 h; at 7.69 µM (top of the series) unless noted
# Outline: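 Read-out: CCF4 FRET ratio (460 nm/530 nm) after 1 h RT dye loading, used for %activity and AC50 from titration series. Cells: Jurkat NFAT-β-lactamase/M1 line, treated with compound plus 1 uM carbachol for 5 h, 37 °C.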
# [5] = Stat Signaling Pathway (AID 446; active = well fitted curve in either direction with a large enough effect, not every such curve was filed as active;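 also: ME-180 cervical cancer cells given 40 pM IL-6 alongside compound; SIE-controlled beta-lactamase reporter measured as 460/530 nm FRET emission ratio; % is scaled to controls: 0 for no effect and ±100 for the full control effect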); conditions: ME-180 SIE beta-lactamase reporter, IL-6 stimulated, 5 h; at 7.69 µM (top of the series) unless noted
# Outline: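 Screening format detects activators and inhibitors alike: ME-180 SIE-bla cells stimulated at 40 pM IL-6 for 5 hrs with compound, then dual-emission beta-lactamase read at 405 nm excitation.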
# [6] = biological target: Glucocorticoid receptor (Homo sapiens) (UniProt P04150); test: GR-GFP Redistribution (AID 450;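 active = compounds whose dose series gives a full or clear partial fitted curve of increased nuclear translocation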; also: potency is read from the fitted curve at half-maximal effect); conditions: U2OS GR-GFP nuclear translocation, laser cytometry, 2 h
# [7] = biological target: Glucocorticoid receptor (Homo sapiens) (UniProt P04150); test: GR-EFC Redistribution (AID 451; calls by dose curve; also: potency is read from the fitted curve at half-maximal effect); conditions: CHO-K1 GR-EFC translocation, beta-gal luminescence, 2 h
# Outline: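 Translocation of GR-ED fusion to nuclear EA restores b-gal, read by luminescence after 1 h room-temperature detection. Engineered CHO-K1 biosensor cells, 1,000/well, exposed 2 h at 37 C to titrations up to 46 uM final.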
# [8] = biological target: Mitogen-activated protein kinase 10 (Mus musculus) (UniProt Q61831); test: JNK3 AlphaScreen Assay (AID 530; active = well fitted curve in either direction with a large enough effect, not every such curve was filed as active;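 also: kinase came from lysate of stimulated human HepG2 cells; signal reports phosphorylation of biotinylated GST-cJun 1-79 at Ser73 with 10 µM ATP; % is scaled to controls: 0 for no effect and ±100 for the full control effect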)
# Outline: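 Room-temperature AlphaScreen kinase assay; pre-activated HepG2 lysate as JNK3 source, biotin-GST-cJun(1-79) substrate, 10 uM ATP, compound 15 min preincubation.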
# [9] = biological target: 3',5'-cyclic-AMP phosphodiesterase 4B (Homo sapiens) (UniProt Q07343); test: qHTS Assay for Inhibitors of PDE-IV (AID 607; active = well fitted activation curve with a large enough effect in the main read-out, with a control signal flat, not every such curve was filed as active; also: % of control where 0% means no effect)
# Outline: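 The readout is membrane depolarisation from a cAMP-sensing CNG channel, detected with a potential dye at ex 535/em 590. Cells were HEK293-derived (endogenous PDE-IV) at 1000 cells/well, titrated up to 22.9 uM final.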
# [10] = biological target: Cytochrome P450 3A4 (Homo sapiens) (UniProt P08684); test: qHTS Assay for Activators of Cytochrome P450 3A4 (AID 885); also: nearly all actives have a fitted effect of over 65% in size
# Outline: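 Steps: enzyme/substrate mix dispensed; compound added, 10 min RT; NADPH regeneration solution added, 60 min RT; luciferin detection buffer stops reaction; 20 min later luminescence measured.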
# [11] = qHTS Assay for Lipid Storage Modulators (AID 1519; calls by dose curve); conditions: Drosophila S3 cells, BODIPY lipid droplet/cell ratio, laser cytometry, cells loaded with oleic acid; for activity change, negative = inhibition: at 57.5 µM (top of the series)
# Outline: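 Cells seeded at 5,000 per well were treated with compounds over a concentration series and loaded with oleic acid (400 uM, as added). Lipid droplet fluorescence (488 nm excitation, 500-530 nm channel) was read by laser-scanning cytometry and normalized to 20 uM Triacsin C.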
# [12] = biological target: Ubiquitin carboxyl-terminal hydrolase 1 (Homo sapiens) (UniProt O94782); test: Inhibitors of USP1/UAF1: Pilot qHTS (AID 504865);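 also: rhodamine fluorescence freed from ubiquitin-rhodamine substrate followed over time; top concentration of the series differs between compounds; % is scaled to controls: 0 for no effect and ±100 for the full control effect; nearly all actives have a fitted effect of over 35% in size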
# Outline: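 USP1/UAF1 complex at 1 nM preincubated 15 min at room temperature with compound, then Ub-Rho substrate added at 150 nM final. Fluorescence (480/540 nm) read kinetically in 50 mM HEPES pH 7.8, 0.5 mM EDTA, 1 mM TCEP, 0.1 mg/ml BSA, 0.01% Tween-20.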
# [13] = Counterscreen qHTS for small molecule stabilizers of the endoplasmic reticulum resident proteome: GLuc-NoTag assay (AID 1508627); also: potency is read from the fitted curve at half-maximal effect;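 as to activity change, negative = inhibition: SH-SY5Y cells given compound then 100 nM thapsigargin to empty ER calcium; 0% = thapsigargin alone and -100% = DMSO vehicle control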
# Outline: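 Luminescence of Gaussia luciferase secreted into the medium (coelenterazine, 0.07x final, unlysed cells) was the read-out. Human SH-SY5Y neuroblastoma cells constitutively secreting untagged GLuc received compound for 19 h, then 100 nM thapsigargin for 4 h.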
# [14] = Confirmatory qHTS for small molecule stabilizers of the endoplasmic reticulum resident proteome: Secreted ER Calcium Modulated Protein (SERCaMP) assay (AID 1508628); also: nearly all actives have a fitted effect of over 40% in size; also: potency is read from the fitted curve at half-maximal effect
# Outline: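 We seeded SH-SY5Y-GLuc-SERCaMP cells, added compounds (three concentrations in the primary run, eleven up to 76.6 uM in confirmation), incubated 16 h, depleted ER calcium with thapsigargin, and read luciferase 4 h later.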
# [15] = Cell Viability qHTS for small molecule stabilizers of the endoplasmic reticulum resident proteome (AID 1508629); conditions: cell viability counter-screen, 100 nM thapsigargin for final 4 h;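 also: compound exposure about 46 h in total before the viability read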; also: potency is read from the fitted curve at half-maximal effect
# [16] = biological target: Dual specificity protein kinase CLK4 (Homo sapiens) (UniProt Q9HAZ1); test: qHTS Assay for Inhibitors of CDC-like Kinase 4 (Kinase-Glo Assay) (AID 1770); also: nearly all actives have a fitted effect of over 65% in size; also: potency is read from the fitted curve at half-maximal effect
# Outline: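 25 nM Clk4 with 100 uM RS repeat peptide and 1 uM ATP (final) in Tris pH7.5, 10 mM MgCl2, 4.5 h at room temperature. Remaining ATP measured by Kinase-Glo luciferase luminescence.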
# [17] = biological target: Dual specificity protein kinase CLK4 (Homo sapiens) (UniProt Q9HAZ1); test: qHTS Assay for Inhibitors of CDC-like Kinase 4 (ADP-Glo Assay) (AID 1771); also: nearly all actives have a fitted effect of over 70% in size; also: potency is read from the fitted curve at half-maximal effect
# Outline: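 Clk4 (25 nM) was incubated 1 hr at room temperature with 100 uM RS repeat peptide and 1 uM ATP in buffer with 2 mM MgCl2, 0.5 mM EGTA, 2.5 mM DTT. ADP formed was quantified by ADP-Glo luminescence.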
# [18] = biological target: Dual specificity protein kinase CLK4 (Homo sapiens) (UniProt Q9HAZ1); test: qHTS Assay for Inhibitors of CDC-like Kinase 4 (ADP-FP Assay) (AID 1795); also: nearly all actives have a fitted effect of over 60% in size; also: potency is read from the fitted curve at half-maximal effect
# Outline: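 Recombinant Clk4 (6.25 nM) phosphorylated 100 uM RS repeat peptide with 1 uM ATP in 25 mM Tris pH 7.5, 10 mM MgCl2, 0.5 mM EGTA, 2.5 mM DTT, 0.01% Triton X-100 for 1 h. ADP was detected by Transcreener ADP2 competitive fluorescence polarization after 30 min at room temperature.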
# [19] = measured here: cell count channel max response
# [20] = measured here: lipid channel max response
# Glucocorticoid receptor (Homo sapiens), sequence (P04150 whole entry, looked up, the tested form may be a part): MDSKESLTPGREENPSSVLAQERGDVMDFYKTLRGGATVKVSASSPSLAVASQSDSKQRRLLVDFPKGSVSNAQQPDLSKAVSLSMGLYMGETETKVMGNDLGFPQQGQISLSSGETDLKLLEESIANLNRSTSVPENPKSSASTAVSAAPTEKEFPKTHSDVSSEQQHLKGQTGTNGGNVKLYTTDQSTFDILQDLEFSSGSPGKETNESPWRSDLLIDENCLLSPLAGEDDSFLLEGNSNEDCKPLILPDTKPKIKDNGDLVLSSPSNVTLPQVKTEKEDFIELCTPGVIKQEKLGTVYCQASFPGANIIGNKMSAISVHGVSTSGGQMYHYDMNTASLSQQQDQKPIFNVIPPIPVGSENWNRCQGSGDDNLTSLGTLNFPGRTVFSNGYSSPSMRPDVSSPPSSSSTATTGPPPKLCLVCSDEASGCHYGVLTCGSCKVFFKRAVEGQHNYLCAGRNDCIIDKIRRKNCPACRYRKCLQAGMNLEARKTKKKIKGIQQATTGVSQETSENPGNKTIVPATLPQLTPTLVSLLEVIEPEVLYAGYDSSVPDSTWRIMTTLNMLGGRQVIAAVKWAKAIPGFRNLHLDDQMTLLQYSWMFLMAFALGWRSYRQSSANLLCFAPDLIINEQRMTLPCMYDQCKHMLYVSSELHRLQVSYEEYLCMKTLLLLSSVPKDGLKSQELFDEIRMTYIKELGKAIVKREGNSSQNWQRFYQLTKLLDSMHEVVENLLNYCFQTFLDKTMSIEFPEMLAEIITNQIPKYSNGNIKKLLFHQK
# 3',5'-cyclic-AMP phosphodiesterase 4B (Homo sapiens), sequence (Q07343 whole entry, looked up): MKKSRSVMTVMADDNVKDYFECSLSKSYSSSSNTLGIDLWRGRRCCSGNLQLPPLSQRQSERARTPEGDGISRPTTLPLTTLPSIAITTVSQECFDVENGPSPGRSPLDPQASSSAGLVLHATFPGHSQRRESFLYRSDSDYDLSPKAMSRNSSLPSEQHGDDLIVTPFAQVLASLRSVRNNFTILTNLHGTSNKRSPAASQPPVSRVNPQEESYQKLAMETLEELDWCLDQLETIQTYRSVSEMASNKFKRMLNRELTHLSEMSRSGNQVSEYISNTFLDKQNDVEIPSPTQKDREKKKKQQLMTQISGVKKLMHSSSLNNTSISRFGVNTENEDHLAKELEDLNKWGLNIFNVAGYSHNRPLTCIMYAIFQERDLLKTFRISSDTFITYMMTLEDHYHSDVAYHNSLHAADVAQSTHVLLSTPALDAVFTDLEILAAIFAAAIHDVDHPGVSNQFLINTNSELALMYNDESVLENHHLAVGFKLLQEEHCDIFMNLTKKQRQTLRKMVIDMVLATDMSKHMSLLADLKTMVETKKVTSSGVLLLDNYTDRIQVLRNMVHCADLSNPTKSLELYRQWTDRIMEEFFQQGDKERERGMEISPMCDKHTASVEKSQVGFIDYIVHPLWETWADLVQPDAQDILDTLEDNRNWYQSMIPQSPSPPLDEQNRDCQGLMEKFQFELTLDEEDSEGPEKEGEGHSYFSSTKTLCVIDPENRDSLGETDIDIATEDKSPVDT
# Lysosomal acid glucosylceramidase (Homo sapiens), sequence (P04062 whole entry, looked up): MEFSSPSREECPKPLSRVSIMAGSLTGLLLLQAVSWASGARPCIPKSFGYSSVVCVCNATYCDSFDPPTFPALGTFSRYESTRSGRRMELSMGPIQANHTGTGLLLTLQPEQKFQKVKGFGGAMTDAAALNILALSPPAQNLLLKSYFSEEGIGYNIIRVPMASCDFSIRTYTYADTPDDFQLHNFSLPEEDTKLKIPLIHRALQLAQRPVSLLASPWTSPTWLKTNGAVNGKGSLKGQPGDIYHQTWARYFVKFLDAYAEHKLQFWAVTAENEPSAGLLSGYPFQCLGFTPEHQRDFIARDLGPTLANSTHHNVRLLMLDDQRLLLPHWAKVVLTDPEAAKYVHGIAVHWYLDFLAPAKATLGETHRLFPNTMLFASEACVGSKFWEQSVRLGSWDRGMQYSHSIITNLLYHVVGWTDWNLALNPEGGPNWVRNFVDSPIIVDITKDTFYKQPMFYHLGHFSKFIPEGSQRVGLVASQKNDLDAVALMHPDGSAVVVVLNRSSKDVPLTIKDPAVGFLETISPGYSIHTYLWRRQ
# Cytochrome P450 1A2 (Homo sapiens), sequence (P05177 whole entry, looked up): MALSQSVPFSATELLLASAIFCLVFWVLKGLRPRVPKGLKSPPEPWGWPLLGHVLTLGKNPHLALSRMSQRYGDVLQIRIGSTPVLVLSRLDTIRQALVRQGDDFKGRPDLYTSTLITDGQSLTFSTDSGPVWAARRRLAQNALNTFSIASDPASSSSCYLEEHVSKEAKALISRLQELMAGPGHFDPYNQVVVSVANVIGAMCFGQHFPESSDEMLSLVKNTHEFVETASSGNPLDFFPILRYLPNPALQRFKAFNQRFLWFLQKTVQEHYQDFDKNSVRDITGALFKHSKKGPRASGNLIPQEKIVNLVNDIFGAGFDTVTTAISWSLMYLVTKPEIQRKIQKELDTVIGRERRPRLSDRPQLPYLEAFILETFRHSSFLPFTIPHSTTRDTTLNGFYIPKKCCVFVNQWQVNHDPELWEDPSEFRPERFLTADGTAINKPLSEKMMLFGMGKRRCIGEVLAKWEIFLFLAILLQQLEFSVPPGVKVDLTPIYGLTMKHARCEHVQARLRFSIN
# Cytochrome P450 3A4 (Homo sapiens), sequence (P08684 whole entry, looked up): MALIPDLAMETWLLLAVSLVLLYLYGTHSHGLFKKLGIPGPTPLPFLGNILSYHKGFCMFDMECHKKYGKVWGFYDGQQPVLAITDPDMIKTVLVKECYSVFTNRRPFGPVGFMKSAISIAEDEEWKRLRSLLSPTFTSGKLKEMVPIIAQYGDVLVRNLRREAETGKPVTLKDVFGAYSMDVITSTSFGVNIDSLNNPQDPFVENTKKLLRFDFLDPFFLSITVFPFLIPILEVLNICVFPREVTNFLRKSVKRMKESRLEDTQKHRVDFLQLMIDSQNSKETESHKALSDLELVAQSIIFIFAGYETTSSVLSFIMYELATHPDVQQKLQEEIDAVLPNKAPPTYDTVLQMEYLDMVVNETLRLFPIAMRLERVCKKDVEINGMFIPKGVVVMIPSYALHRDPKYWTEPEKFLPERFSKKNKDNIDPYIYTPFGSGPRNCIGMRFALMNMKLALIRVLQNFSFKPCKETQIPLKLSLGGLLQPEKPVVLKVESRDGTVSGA
# Dual specificity protein kinase CLK4 (Homo sapiens), sequence (Q9HAZ1 whole entry, looked up): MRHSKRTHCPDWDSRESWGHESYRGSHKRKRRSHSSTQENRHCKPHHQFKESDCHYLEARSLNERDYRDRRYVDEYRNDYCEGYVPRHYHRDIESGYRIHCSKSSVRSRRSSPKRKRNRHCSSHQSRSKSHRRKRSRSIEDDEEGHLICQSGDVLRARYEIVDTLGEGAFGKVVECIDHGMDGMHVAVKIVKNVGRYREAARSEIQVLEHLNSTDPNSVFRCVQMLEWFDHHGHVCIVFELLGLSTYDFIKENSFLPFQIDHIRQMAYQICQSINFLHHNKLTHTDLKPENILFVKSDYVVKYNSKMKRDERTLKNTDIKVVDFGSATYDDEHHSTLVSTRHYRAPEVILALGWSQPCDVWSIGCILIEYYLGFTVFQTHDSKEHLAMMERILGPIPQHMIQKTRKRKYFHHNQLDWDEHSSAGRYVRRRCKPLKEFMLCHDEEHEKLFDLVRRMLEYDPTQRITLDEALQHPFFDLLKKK
# Ubiquitin carboxyl-terminal hydrolase 1 (Homo sapiens), sequence (O94782 whole entry, looked up): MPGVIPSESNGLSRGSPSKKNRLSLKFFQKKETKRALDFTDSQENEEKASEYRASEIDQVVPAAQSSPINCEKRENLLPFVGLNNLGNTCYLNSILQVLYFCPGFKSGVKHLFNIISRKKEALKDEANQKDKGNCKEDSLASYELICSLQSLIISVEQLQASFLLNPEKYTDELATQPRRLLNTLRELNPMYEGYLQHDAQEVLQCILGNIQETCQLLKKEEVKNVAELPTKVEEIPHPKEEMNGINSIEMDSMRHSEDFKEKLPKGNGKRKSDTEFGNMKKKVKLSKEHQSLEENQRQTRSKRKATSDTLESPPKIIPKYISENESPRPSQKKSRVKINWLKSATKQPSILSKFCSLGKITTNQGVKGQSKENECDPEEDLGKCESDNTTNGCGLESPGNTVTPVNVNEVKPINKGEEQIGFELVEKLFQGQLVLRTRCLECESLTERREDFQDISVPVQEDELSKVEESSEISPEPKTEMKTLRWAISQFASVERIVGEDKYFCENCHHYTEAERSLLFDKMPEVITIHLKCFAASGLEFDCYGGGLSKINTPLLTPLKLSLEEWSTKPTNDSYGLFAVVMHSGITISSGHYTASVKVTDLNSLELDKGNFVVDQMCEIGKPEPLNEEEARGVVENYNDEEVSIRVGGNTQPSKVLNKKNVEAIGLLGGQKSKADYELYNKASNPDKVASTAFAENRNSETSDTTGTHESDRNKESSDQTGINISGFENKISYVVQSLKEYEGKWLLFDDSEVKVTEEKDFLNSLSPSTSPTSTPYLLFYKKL
smiles,measurement,setting,value
Cc1ccccc1-c1nc(N2CCNCC2)c2ccccc2n1,Potency,[1],> 11.4 µM (inactive)
same,"activity change, negative = inhibition",[2],12.7% (inactive)
same,Potency,[3],5.01 µM (active)
same,"activity change, negative = inhibition",[4],2.71% (inactive)
same,"activity, negative = inhibition",[5],-10.4% (inactive)
same,Potency,[6],> 46 µM (inactive)
same,Potency,[7],> 46 µM (inactive)
same,outcome,[8],inactive
same,Potency,[9],inactive
same,Potency,[10],inactive
same,"activity change, negative = inhibition",[11],4.63% (inactive)
same,max response,[11]; [19],23.8%
same,max response,[11]; [20],27.5%
same,Potency,[12],inactive
same,Potency,[13],inactive
same,Potency,[14],12.6 µM (active)
CC(=O)N[C@H]1C(O[C@@H]2O[C@H](C[C@@H](O)[C@H]3O[C@@H](N4CCC(=O)NC4=O)[C@H](O)[C@@H]3O)[C@H](O)[C@H](O)[C@H]2NC(=O)/C=C/CCCCCCCCCCC(C)C)OC(CO)[C@@H](O)[C@@H]1O (some centres not stated),Potency,[13],35.5 µM (active)
same,Potency,[14],0.562 µM (active)
same,Potency,[15],0.398 µM (active)
O=c1c(-c2ccc(F)cc2)nc2cnc(N3CCNCC3)nc2n1-c1ccccc1,Potency,[1],> 11.4 µM (inactive)
same,Potency,[3],10 µM (active)
same,Potency,[7],> 46 µM (inactive)
same,Potency,[9],inactive
same,Potency,[10],inactive
same,"activity change, negative = inhibition",[11],6.93% (inactive)
same,max response,[11]; [19],19.9%
same,max response,[11]; [20],25.6%
same,Potency,[16],inactive
same,Potency,[17],inactive
same,Potency,[12],inactive
same,Potency,[13],inactive
same,Potency,[14],inactive
same,max response,[15],-15.9% (inactive)
COc1cccc(-c2ccc3ncnc(N4CCN(C)CC4)c3c2)c1,Potency,[1],> 11.4 µM (inactive)
same,Potency,[3],3.98 µM (active)
same,"activity change, negative = inhibition",[4],13% (inactive)
same,"activity, negative = inhibition",[5],-6.09% (inactive)
same,Potency,[6],> 46 µM (inactive)
same,Potency,[7],> 46 µM (inactive)
same,outcome,[8],inactive
same,Potency,[9],inactive
same,Potency,[10],inactive
same,"activity change, negative = inhibition",[11],-0.228% (inactive)
same,max response,[11]; [19],8.77%
same,max response,[11]; [20],10.1%
same,Potency,[16],3.55 µM (active)
same,Potency,[17],3.98 µM (active)
same,Potency,[18],2.24 µM (active)
same,Potency,[12],inactive
same,Potency,[13],35.5 µM (active)
same,Potency,[14],39.8 µM (active)
COc1ccc(Oc2ncc3nc(-c4cc(F)cc(F)c4)c(=O)n(CCC#N)c3n2)cc1,Potency,[1],> 11.4 µM (inactive)
same,"activity change, negative = inhibition",[2],-6.65% (inactive)
same,"activity change, negative = inhibition",[4],-14.9% (inactive)
same,"activity, negative = inhibition",[5],-11.4% (inactive)
same,Potency,[6],> 9.22 µM (inactive)
same,Potency,[7],> 46 µM (inactive)
same,Potency,[9],inactive
same,Potency,[13],inactive
same,Potency,[14],31.6 µM (active)
same,max response,[15],-0.74% (inactive)
Fc1ccc(Nc2ccnc(-c3ccccc3C(F)(F)F)n2)cc1,Potency,[1],> 11.4 µM (inactive)
same,"activity change, negative = inhibition",[2],-7.91% (inactive)
same,Potency,[3],2 µM (active)
same,"activity change, negative = inhibition",[4],-6.61% (inactive)
same,"activity, negative = inhibition",[5],3.25% (inactive)
same,Potency,[6],> 46 µM (inactive)
same,Potency,[7],> 46 µM (inactive)
same,outcome,[8],inactive
same,Potency,[9],inactive
same,Potency,[10],inactive
same,Potency,[16],inactive
same,Potency,[17],inactive
same,Potency,[18],inactive
same,Potency,[13],inactive
same,Potency,[14],50.1 µM (active)
same,max response,[15],-1.83% (inactive)
O=C(O)/C=C/C(=O)Nc1ccc(OC(F)(F)Cl)cc1,Potency,[13],inactive
same,Potency,[14],inactive
same,max response,[15],5.17% (inactive)
CC[C@H](C)[C@H](NC(=O)[C@H](CC(=O)O)NC(=O)[C@H](CC(N)=O)NC(=O)[C@@H](NC(=O)[C@H](CCCNC(=N)N)NC(=O)[C@@H](NC(=O)[C@@H](NC(=O)[C@@H](NC(=O)[C@@H](NC(=O)[C@H](CCCCN)NC(=O)[C@@H](NC(=O)[C@H](CC(C)C)NC(=O)[C@@H](NC(=O)[C@H](CCCCN)NC(=O)[C@@H](NC(=O)[C@H](CC(=O)O)NC(=O)[C@H](CC(=O)O)NC(=O)[C@H](CCC(N)=O)NC(=O)[C@@H](NC(=O)[C@H](CCCCN)NC(=O)[C@H](CCC(N)=O)NC(=O)[C@@H](NC(=O)[C@@H]1CCCN1C(=O)[C@@H](N)C(C)C)[C@@H](C)CC)C(C)C)[C@@H](C)O)[C@@H](C)O)[C@@H](C)CC)[C@@H](C)O)[C@@H](C)CC)C(C)C)[C@@H](C)O)[C@@H](C)CC)C(=O)N[C@@H](CO)C(=O)N[C@@H](Cc1cnc[nH]1)C(=O)N[C@H](C(=O)N[C@@H](CCC(N)=O)C(=O)N[C@@H](CO)C(=O)N[C@H](C(=O)N[C@@H](CO)C(=O)N[C@@H](CO)C(=O)N[C@@H](CCCCN)C(=O)N[C@@H](CCC(N)=O)C(=O)N[C@@H](CCCCN)C(=O)O)C(C)C)[C@@H](C)O (H-VPIQKVQDDTKTLIKTIVTRINDISHTQSVSSKQK-OH),"activity change, negative = inhibition",[13],-4.21% [at 9.46 µM] (inactive)
same,"activity change, negative = decrease",[14],-1.59% [at 9.4 µM] (inactive)
same,max response,[15],4.6% (inactive)
COc1ccc(-c2nc3cnc(N4CCNCC4)nc3n(-c3ccc(OC)cc3)c2=O)cc1,Potency,[1],> 11.4 µM (inactive)
same,Potency,[6],> 9.22 µM (inactive)
same,Potency,[7],> 46 µM (inactive)
same,outcome,[8],inactive
same,Potency,[9],inactive
same,"activity change, negative = inhibition",[11],1.3% (inactive)
same,max response,[11]; [19],15%
same,max response,[11]; [20],15.1%
same,Potency,[16],inactive
same,Potency,[17],inactive
same,Potency,[18],inactive
same,Potency,[13],inactive
same,Potency,[14],inactive
same,Potency,[15],25.1 µM (active)
